Reference: PubChem BioAssay (NCATS)
Inconclusive results are not listed. Where a call stands in place of a potency, no number is given. Calls of active or inactive are those of the source. Calls come from the whole dose curve; as a rule, active = well fitted curve in the direction sought with a large enough effect; inconclusive = small, poorly fitted or top-dose-only effect, or another doubt; inactive = no such curve, though single readings can be large; an effect the other way counts as inactive or inconclusive. Bridge positions count the residues as written; N and C are the ends. Square brackets hold non-standard residues; d marks the D form. Side chains are listed from the residue outwards. Peptide text beside a SMILES is read from it. * marks the point of attachment. Phg(4-OMe) = COc1ccc([C@H](N)C(=O)O)cc1; d(aIle) = CC[C@H](C)[C@@H](N)C(=O)O; d(aThr) = C[C@@H](O)[C@@H](N)C(=O)O; NMeF = CN[C@@H](Cc1ccccc1)C(=O)O; Isobutyryl = CC(C)C(=O)*

tested on: Zika virus NS2B-NS3 protease (linked construct); experiment: Primary screen NINDS Rhodamine qHTS for Zika virus inhibitors (AID 1347160); settings: purified NS2B-NS3 protease, Rhodamine110 substrate fluorescence; series mostly up to 112 µM; note: nearly all actives have a fitted effect of over 55% in size
Method in brief: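 Percent inhibition, normalized to uninhibited and enzyme-free controls, is fitted to a 4-parameter Hill equation. Fluorescence change comes from a 15-min cleavage of 1.5 microM bis-peptide Rhodamine110 substrate by 25 nM linked NS2B-NS3 at room temperature.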
Potency is the fitted concentration of half-maximal effect.

Structure (SMILES)	Potency
CC[C@H](C)[C@H]1NC(=O)[C@@H](NC(=O)C(C)C)[C@@H](C)OC(=O)[C@H](COC(=O)CNC(C)=O)NC(=O)[C@@H]([C@@H](C)O)NC(=O)[C@H](Cc2ccccc2)N(C)C(=O)[C@H](c2ccc(OC)cc2)NC1=O (Isobutyryl-T[d(aIle)][Phg(4-OMe)][NMeF][d(aThr)]S([Gly-Ac]); ester 1-C)	inactive
C[n+]1cc2cc(C(N)=O)[nH]c3c(=N)c(Cl)c(N)c1c23	44 µM (active)
C/C1=C/[C@@H](C)[C@H](O)[C@@H](O)/C=C/CC/C=C/C(=O)O[C@@H]1[C@H](C)C(=O)CCCC1CC(=O)NC(=O)C1	inactive
CC(=O)Oc1cc2c(c(OC(C)=O)c1C1CCc3cc(Cl)c(Cl)n31)C(=O)n1c-2cc(Cl)c1Cl (stereo not given)	3.92 µM (active)
COc1ccc2[nH]c3c(c2c1)CCN1C[C@H]2C[C@@H](OC(=O)c4cc(OC)c(OC)c(OC)c4)[C@H](OC)[C@@H](OC)[C@H]2C[C@H]31	inactive
O[C@H]1c2ccccc2-c2c3c(cc4c2[C@@H]1NCC4)OCO3	49.3 µM (active)
CC(C)=CC[C@H]1C[C@@]2(CC=C(C)C)C(=O)[C@](CC=C(C)C)(C(=O)C(C(=O)c3ccccc3)=C2O)C1(C)C	4.4 µM (active)
C[C@]12CC[C@]3(C1)[C@H](CC2=O)C[C@@H](OC(=O)c1ccccc1)[C@H]1[C@](C)(C(=O)O)CCC[C@@]13C	19.6 µM (active)
CC(=O)O[C@H]1c2ccccc2-c2c3c(cc4c2[C@@H]1N(C(C)=O)CC4)OCO3	55.3 µM (active)
C=C[C@](Cl)(CBr)CCC=C(C)C	inactive
C=C1CC[C@@H](Br)C(C)(C)[C@]12CC=C(C)C(=O)C2	inactive
COc1cc2c(cc1OC)[C@@H](c1ccc3c(c1)OCO3)C(C)C(C)C2=O (stereo not given in full)	inactive
C[C@H]1C=C[C@H]2CCCC[C@@H]2[C@H]1C(=O)[C@H]1CC2=C(C(=O)O)CCN2C1=O	11 µM (active)
C/C(=C\[C@H](C)C(=O)/C=C/CC1CC(=O)NC(=O)C1)[C@@H]1OC(=O)/C=C/CC/C=C/C[C@@H](O)[C@@H]1C	31.1 µM (active)
CC(C)[C@]12CC[C@@]3(C)[C@H](C)CC[C@H](O)[C@@]3(CC1)c1cc3c(cc12)[nH]c1ccccc13	27.7 µM (active)
C/C=C1/CN2C3CC1C1C=CC(=O)N4c5ccccc5[C@@]3(C[C@@H]2C2=C[C@H]3C5CC6N(CC[C@@]67c6ccccc6N(C2=O)[C@@H]37)C/C5=C/C)[C@H]14 (stereo not given in full)	15.6 µM (active)
CC(C)=CCC[C@]12c3cc4c(cc3CC[C@@]1(C)[C@H](C)CC[C@@H]2O)[nH]c1ccccc14	24.7 µM (active)
Oc1ccc(C2Oc3cc(O)c4c(c3[C@@H]2c2cc(O)cc(O)c2)[C@H]2C(c3ccc(O)cc3)c3c(O)cc5c(c3[C@H]2C4c2ccc(O)cc2)[C@H](c2cc(O)cc(O)c2)C(c2ccc(O)cc2)O5)cc1 (stereo not given in full)	15.6 µM (active)
COc1cc(O)c(C(=O)[C@@H]2[C@H](CC=C(C)C)C(C)=CC[C@H]2c2ccccc2)c(O)c1	15.6 µM (active)
C=C(C)CC[C@H](Cc1c(O)cc(O)c2c1O[C@H](c1ccc(O)cc1)CC2=O)C(=C)C	15.6 µM (active)
COc1cc(/C=C/C(=O)OC[C@@H](Cc2ccc(O)c(OC)c2)[C@@H](COC(=O)/C=C/c2ccc(O)c(OC)c2)Cc2ccc(O)c(OC)c2)ccc1O	31.1 µM (active)
C=CC(CCCCC)C1C(=O)NC(=O)C1C(=O)C1C2C(C)CC(C(=O)O)CC2CC1(O)C(=O)/C=C/C (stereo not given)	6.21 µM (active)
C[C@]12CCC[C@](C)(C(=O)O)[C@@H]1CC[C@@]1(C)c3cocc3CC[C@H]21	15.6 µM (active)
COc1c(O)cc2c(c1O)C(=O)c1c(coc1C)C2=O	9.84 µM (active)
CC(C)C[C@@H]1c2c(O)c(C=O)c(O)c(C=O)c2O[C@]2(C)C=C[C@@H](C(C)C)C[C@H]12	13.9 µM (active)
COc1cc2c(c(O)c1O)C(=O)c1c(coc1C)C2=O	3.11 µM (active)
CO[C@H]1[C@@H](OC(=O)/C(C)=C\[C@@H]2O[C@@H]2[C@H]2O[C@H]2C)[C@H](O)[C@H](OCC23C[C@@H]4[C@H](C)CC[C@H]4C4(C=O)CC2C=C(C(C)C)C34C(=O)O)O[C@@H]1C (stereo not given in full)	22 µM (active)
C/C=C/C1C=CC2CC(C)CC(C)C2C1C(=O)CC(=O)NC(CO)C/C=C/CCCCC (stereo not given)	11 µM (active)
CC[C@H]1[C@H](C)[C@H](c2cc(OC)c(OC)cc2OC)[C@@H](C)[C@H](c2cc(OC)c(OC)cc2OC)[C@@]12C=C(OC)C(=O)C=C2OC	27.7 µM (active)

tested on: not listed separately; experiment: OV-KATE Cancer Cell Toxicity qHTS against the NCATS CANVASS Library (AID 1347345); settings: OV-KATE cells viability, CellTiter-Glo luminescence, 72 h; series mostly up to 38.3 µM
Method in brief: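 Quantitative HTS format: an 11-concentration series was applied to 1000 cells/well following a 4-hour attachment. Cultures ran 72 hours before ATP luminescence detection by CellTiter-Glo.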

Structure (SMILES)	Potency
Cc1occ2c1C(=O)c1c(cc(O)c(O)c1O)C2=O	inactive
O=C1CC2OCC=C3CN4C5CC3C2[C@@H]2N1c1ccccc1[C@]52C[C@@H]4C1=C[C@H]2C3CC4N(CC[C@@]45c4ccccc4N(C1=O)[C@@H]25)C/C3=C/CO (stereo not given in full)	inactive
C/C=C(/C)c1c(Cl)c(O)c(C)c2c1Oc1c(Cl)c(O)c(Cl)c(C)c1C(=O)O2	inactive
C=C[C@@]1(C)CC[C@@H]([C@H](C)C(=O)/C=C/C(C)(C)O)O1	inactive
C=CC(CCCCC)C1C(=O)NC(=O)C1C(=O)C1C(/C=C/C)C=CC2CC(C(=O)O)CC(C)C21 (stereo not given)	inactive
C=C1CC[C@@H](O[C@H]2C[C@@](O)([C@H](C)NC(=O)c3[nH]c(C)c(Cl)c3Cl)[C@H](O)[C@@H](C)O2)[C@@H]2C=C[C@H](C)C(/C(O)=C3/C(=O)[C@H](C(C)C)N([C@@H]4O[C@H](C)[C@H](OC(N)=O)[C@H](OC(C)=O)[C@@H]4OC)C3=O)[C@@H]12 (stereo not given in full)	inactive
O=c1cc(-c2ccc(O)c(O)c2)oc2cc(O[C@@H]3O[C@H](CO)[C@@H](O)[C@H](O)[C@H]3O)cc(O)c12	inactive
CC[C@H](C)[C@H]1NC(=O)[C@@H](NC(=O)C(C)C)[C@@H](C)OC(=O)[C@H](COC(=O)CNC(C)=O)NC(=O)[C@@H]([C@@H](C)O)NC(=O)[C@H](Cc2ccccc2)N(C)C(=O)[C@H](c2ccc(OC)cc2)NC1=O (Isobutyryl-T[d(aIle)][Phg(4-OMe)][NMeF][d(aThr)]S([Gly-Ac]); ester 1-C)	inactive
C[n+]1cc2cc(C(N)=O)[nH]c3c(=N)c(Cl)c(N)c1c23	inactive
C/C1=C/[C@@H](C)[C@H](O)[C@@H](O)/C=C/CC/C=C/C(=O)O[C@@H]1[C@H](C)C(=O)CCCC1CC(=O)NC(=O)C1	inactive
COc1ccc2[nH]c3c(c2c1)CCN1C[C@H]2C[C@@H](OC(=O)c4cc(OC)c(OC)c(OC)c4)[C@H](OC)[C@@H](OC)[C@H]2C[C@H]31	inactive
C[C@]12CC[C@]3(C1)[C@H](CC2=O)C[C@@H](OC(=O)c1ccccc1)[C@H]1[C@](C)(C(=O)O)CCC[C@@]13C	inactive
CC(=O)O[C@H]1c2ccccc2-c2c3c(cc4c2[C@@H]1N(C(C)=O)CC4)OCO3	inactive
C=C1CC[C@@H](Br)C(C)(C)[C@]12CC=C(C)C(=O)C2	inactive
COc1cc2c(cc1OC)[C@@H](c1ccc3c(c1)OCO3)C(C)C(C)C2=O (stereo not given in full)	inactive
C[C@H]1C=C[C@H]2CCCC[C@@H]2[C@H]1C(=O)[C@H]1CC2=C(C(=O)O)CCN2C1=O	inactive
CC(C)[C@]12CC[C@@]3(C)[C@H](C)CC[C@H](O)[C@@]3(CC1)c1cc3c(cc12)[nH]c1ccccc13	inactive
CC(C)=CCC[C@]12c3cc4c(cc3CC[C@@]1(C)[C@H](C)CC[C@@H]2O)[nH]c1ccccc14	inactive
C=C(C)CC[C@H](Cc1c(O)cc(O)c2c1O[C@H](c1ccc(O)cc1)CC2=O)C(=C)C	inactive
C=CC(CCCCC)C1C(=O)NC(=O)C1C(=O)C1C2C(C)CC(C(=O)O)CC2CC1(O)C(=O)/C=C/C (stereo not given)	inactive
C[C@]12CCC[C@](C)(C(=O)O)[C@@H]1CC[C@@]1(C)c3cocc3CC[C@H]21	inactive
CC(C)C[C@@H]1c2c(O)c(C=O)c(O)c(C=O)c2O[C@]2(C)C=C[C@@H](C(C)C)C[C@H]12	inactive
COc1cc2c(c(O)c1O)C(=O)c1c(coc1C)C2=O	6.66 µM (active)
CO[C@H]1[C@@H](OC(=O)/C(C)=C\[C@@H]2O[C@@H]2[C@H]2O[C@H]2C)[C@H](O)[C@H](OCC23C[C@@H]4[C@H](C)CC[C@H]4C4(C=O)CC2C=C(C(C)C)C34C(=O)O)O[C@@H]1C (stereo not given in full)	inactive
C/C=C/C1C=CC2CC(C)CC(C)C2C1C(=O)CC(=O)NC(CO)C/C=C/CCCCC (stereo not given)	10.6 µM (active)
CC[C@H]1[C@H](C)[C@H](c2cc(OC)c(OC)cc2OC)[C@@H](C)[C@H](c2cc(OC)c(OC)cc2OC)[C@@]12C=C(OC)C(=O)C=C2OC	inactive
